For 26 molecules, outcome and AC50 results are on record in PubChem BioAssay (EPA / NIEHS).

Read-out in assay [1]: Tissue plasminogen activator (tPA), PLAT (gene 5327)
Briefly: BSK_BE3C_tPA: BioMAP Diversity Plus: BE3C Assay for Tissue plasminogen activator (tPA) Biomarker Activity (AID 2283041).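 As to outcome: tPA level quantified by ELISA one day after compound addition.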 Conditions: primary human bronchial epithelial cells; actives raise or lower the signal. The gist of the method:
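Primary human bronchial epithelial cells in the BE3C system, exposed to compound for 24 h. tPA was quantified by ELISA; DMSO served as baseline, with gain or loss of signal fitted. Cytotoxicity checked in parallel cultures by SRB total-protein staining.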

Read-out in assay [2]: Interleukin-8 (IL8), CXCL8 (gene 3576)
The assay can be described thus: BSK_CASM3C_IL8: BioMAP Diversity Plus: CASM3C Assay for Interleukin-8 (IL8) Biomarker Activity (AID 2283042).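 Also: IL-8 protein level quantified by ELISA.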 The note with it: primary human coronary artery smooth muscle cells; actives raise or lower the signal.

Read-out in assay [3]: Human Leukocyte Antigen - DR isotype (HLADR), HLA-DRA (gene 3122)
Briefly: BSK_CASM3C_HLADR: BioMAP Diversity Plus: CASM3C Assay for Human Leukocyte Antigen - DR isotype (HLADR) Biomarker Activity (AID 2283043).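 Also: cell-surface HLA-DR protein level quantified by ELISA.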 The note with it: primary human coronary artery smooth muscle cells; actives raise or lower the signal.

Read-out in assay [4]: Macrophage colony-stimulating factor (MCSF), CSF1 (gene 1435)
The assay can be described thus: BSK_CASM3C_MCSF: BioMAP Diversity Plus: CASM3C Assay for Macrophage colony-stimulating factor (MCSF) Biomarker Activity (AID 2283044).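 Also: M-CSF protein amount quantified by ELISA after 24 h exposure.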 The note with it: primary human coronary artery smooth muscle cells; actives raise or lower the signal.

Read-out in assay [5]: Low-density lipoprotein receptor (LDLR), LDLR (gene 3949)
The assay can be described thus: BSK_CASM3C_LDLR: BioMAP Diversity Plus: CASM3C Assay for Low-density lipoprotein receptor (LDLR) Biomarker Activity (AID 2283045).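 Also: LDLR protein level on the cell surface quantified by ELISA.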 Conditions: primary human coronary artery smooth muscle cells; actives raise or lower the signal.

Read-out in assay [6]: Monocyte Chemoattractant Protein-1 (MCP1), CCL2 (gene 6347)
Briefly: BSK_CASM3C_MCP1: BioMAP Diversity Plus: CASM3C Assay for Monocyte Chemoattractant Protein-1 (MCP1) Biomarker Activity (AID 2283046).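 Also: MCP-1 level quantified by ELISA 24 h after dosing.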 The note with it: primary human coronary artery smooth muscle cells; actives raise or lower the signal.

Assay [7] is described as follows: BSK_CASM3C_Proliferation: Cell Proliferation Assessment in the BioMAP Diversity Plus: CASM3C Assay (AID 2283047).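 Also: sulforhodamine B total protein stain as relative cell number at 560 nm; sub-confluent cells exposed 48 h before staining; fitted both ways against DMSO so gain or loss of cell number.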 The note with it: primary human coronary artery smooth muscle cells.
Read-out in assay [8]: Monokine induced gamma interferon (MIG), CXCL9 (gene 4283)
Briefly: BSK_CASM3C_MIG: BioMAP Diversity Plus: CASM3C Assay for Monokine induced gamma interferon (MIG) Biomarker Activity (AID 2283048).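 Also: MIG protein level measured by ELISA.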 Conditions: primary human coronary artery smooth muscle cells; actives raise or lower the signal.

Read-out in assay [9]: serum amyloid A (SAA), SAA1 (gene 6288)
Briefly: BSK_CASM3C_SAA: BioMAP Diversity Plus: CASM3C Assay for serum amyloid A (SAA) Biomarker Activity (AID 2283049).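 Also: SAA protein level quantified by ELISA.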 Conditions: primary human coronary artery smooth muscle cells; actives raise or lower the signal.

Assay [10] is described as follows: BSK_CASM3C_SRB: Viability Assessment in the BioMAP Diversity Plus: CASM3C Assay (AID 2283050). The note with it: primary human coronary artery smooth muscle cells.

A word on the AC50: it is the concentration at which the activity in the assay is half-maximal.

The source made the active and inactive calls. The calls were made as follows: active = hit-call score of the fitted dose curve at least 0.9, where 1 is the maximum; inactive = score below 0.9.

Consider `CC(C)Oc1ccccc1O`, for which the outcome in [1], in assay [2], in assay [3], in [4], in assay [5] and in assay [6] was inactive. In addition, the result in assay [7], in assay [8], in assay [9] and in assay [10] was inactive.
As for `O=C1OC2(c3cc(Br)c(O)c(Br)c3Oc3c2cc(Br)c(O)c3Br)c2c(Cl)c(Cl)c(Cl)c(Cl)c21`, the AC50 in assay [1] was 0.744 µM (active); in assay [6], 0.0114 µM (active). For the same molecule, the outcome in [2], in [3], in assay [4], in assay [5], in assay [7] and in assay [8] was inactive. In addition, the result in [9] and in [10] was inactive.
Take `Cc1ccc2n[nH]nc2c1`: the result in assay [1], in assay [2], in assay [3], in [4], in [5] and in assay [6] was inactive. Besides, the outcome in assay [7], in assay [8], in assay [9] and in [10] was inactive.
Take `c1ccc2c(c1)c1cccc3ccc4cccc2c4c31`: the outcome in [1], in assay [2], in [3], in assay [4], in assay [6] and in assay [7] was inactive. For the same molecule, the outcome in [8], in assay [9] and in [10] was inactive.
On to `O=C=NC1CCC(CC2CCC(N=C=O)CC2)CC1` (stereo not drawn), for which the outcome in assay [1], in assay [2], in assay [3], in [4], in assay [6] and in [8] was inactive. In addition, the outcome in assay [9] and in assay [10] was inactive. Also, the results for the AC50 in assay [5] and in assay [7] were 0.0156 µM (active) and 0.0151 µM (active), respectively.
Regarding `CCCCC(CC)COCCC#N` (stereo not drawn), the result in assay [1], in [2], in assay [3], in assay [4], in assay [6] and in assay [7] was inactive. Further, the outcome in assay [8], in assay [9] and in assay [10] was inactive. In assay [5], the half-maximal activity concentration (AC50) is 0.151 µM (active).
Consider `O=C(O)c1cn(C2CC2)c2cc(N3CCNCC3)c(F)cc2c1=O`, for which the result in [1], in assay [2], in assay [3], in [5], in assay [6] and in assay [7] was inactive. For the same molecule, the outcome in assay [8], in assay [9] and in [10] was inactive.
For the molecule `CC(C)(COC(=O)c1ccccc1)COC(=O)c1ccccc1`, the outcome in assay [1], in [2], in [3], in assay [4], in assay [5] and in assay [6] was inactive. Moreover, the result in assay [7], in assay [8], in assay [9] and in assay [10] was inactive.
Take `CCn1c2ccccc2c2cc(N)ccc21`: the AC50 in assay [1] is 3.97 µM (active); in assay [4], 0.426 µM (active). Besides, the result in [2], in assay [3], in assay [5], in assay [6], in assay [7] and in [8] was inactive. The outcome in assay [9] and in assay [10] was inactive.
`CC1CCC(C(C)CS)CC1S` (stereo not drawn): the result in [1] was inactive. Further, the AC50 in assay [2] is 20 µM (active); in assay [3] it was 35.8 µM (active); in [4], 22.3 µM (active); in assay [5], 20 µM (active); in [6], 30.9 µM (active); in [7] it was 29.6 µM (active). For the same molecule, the AC50 in assay [8] is 36.5 µM (active); in [9] it was 20 µM (active); in assay [10] it was 29.7 µM (active).
In the case of `Nc1cc([N+](=O)[O-])ccc1Cl`, the result in assay [1], in assay [2], in assay [3], in [4], in [5] and in [6] was inactive. Besides, the result in [7], in assay [8], in assay [9] and in assay [10] was inactive.
With `C#C[C@]1(O)CC[C@H]2[C@@H]3CCC4=Cc5oncc5C[C@]4(C)[C@H]3CC[C@@]21C`, the outcome in assay [1], in [2], in [3], in assay [4], in assay [8] and in assay [9] was inactive. Moreover, the AC50 in assay [5] is 33.9 µM (active); in assay [6], 0.92 µM (active); in [7] it was 3.97 µM (active); in assay [10], 20 µM (active).
`Cc1ccc(Nc2ccc(O)c3c2C(=O)c2ccccc2C3=O)cc1`: the result in [1], in [2], in assay [3], in [4], in assay [5] and in [6] was inactive. Also, the outcome in assay [7], in assay [8], in assay [9] and in assay [10] was inactive.
For the molecule `CC(=O)Nc1ccccc1O`, the outcome in [1], in [2], in assay [3], in assay [4], in assay [5] and in assay [6] was inactive. Besides, the outcome in assay [7], in assay [8], in assay [9] and in assay [10] was inactive.
For the molecule `O=[N+]([O-])c1cc(C(F)(F)F)ccc1Cl`, the outcome in [1], in [2], in assay [3], in assay [4], in assay [5] and in assay [6] was inactive. For the same molecule, the outcome in [7], in assay [8], in assay [9] and in assay [10] was inactive.
As for `O=C(O)C[C@H](O)C[C@H](O)/C=C/c1c(C2CC2)nc2ccccc2c1-c1ccc(F)cc1`, the AC50 in assay [1] was 0.0843 µM (active); in [4], 0.0636 µM (active); in assay [6] it was 0.0117 µM (active); in assay [7] it was 0.129 µM (active). Besides, the result in assay [2], in [3], in assay [5], in [8], in [9] and in assay [10] was inactive.
As to `Cc1ccc(O)c(C(C)(C)C)c1`, the outcome in assay [1], in assay [2], in assay [4], in assay [5] and in assay [9] was inactive. Also, the AC50 was 26.8 µM (active) in assay [3]; 33.4 µM (active) in assay [6]; 29.1 µM (active) in assay [7]; 33.2 µM (active) in [8]; 24.6 µM (active) in assay [10].
`CCC(=O)OCc1ccccc1`: the outcome in assay [1], in assay [2], in assay [3], in assay [4], in assay [5] and in assay [6] was inactive. Moreover, the outcome in [7], in assay [8], in [9] and in [10] was inactive.
For the molecule `CC[Si](OC(C)=O)(OC(C)=O)OC(C)=O`, the result in assay [1], in [2], in [3], in assay [4], in assay [5] and in [6] was inactive. Moreover, the result in assay [7], in assay [8], in assay [9] and in assay [10] was inactive.
Consider `CC(C)c1ccc(C(C)C)cc1`, for which the AC50 was 23.3 µM (active) in assay [1]; 25.9 µM (active) in assay [3]; 32.4 µM (active) in [4]; 32.4 µM (active) in assay [6]; 31.4 µM (active) in [7]; 31.3 µM (active) in [8]. In [10], the AC50 is 30.6 µM (active). In addition, the result in assay [2], in [5] and in assay [9] was inactive.
Regarding `C=CCOC(=O)CCC1CCCCC1`, the outcome in assay [1], in assay [2], in [3], in assay [4], in assay [5] and in [6] was inactive. The outcome in assay [7], in [8], in [9] and in [10] was inactive.
Regarding `BrC1CCC(Br)C(Br)CCC(Br)C(Br)CCC1Br` (stereo not drawn), the outcome in [1], in [2], in assay [3], in assay [4], in assay [5] and in [6] was inactive. The result in [8], in assay [9] and in assay [10] was inactive. For the same molecule, in [7], the AC50 was 0.11 µM (active).
With `OC1OC[C@@H](O)[C@H](O)[C@H]1O` (stereo partly drawn), the result in assay [1], in [2], in [3], in assay [4], in [5] and in assay [6] was inactive. In addition, the result in [7], in [8], in assay [9] and in assay [10] was inactive.
Regarding `O=P(c1ccccc1)(c1ccccc1)c1ccccc1`, the result in assay [1], in [2], in assay [3], in [4], in assay [5] and in assay [6] was inactive. Moreover, the result in assay [7], in assay [8], in assay [9] and in assay [10] was inactive.
Regarding `CCCCC/C=C/C=C/C=O`, the outcome in assay [1], in [2], in [5], in assay [8] and in assay [9] was inactive. Also, the half-maximal activity concentration (AC50) in assay [3] is 23.7 µM (active); in [4], 20 µM (active); in assay [6], 36.1 µM (active); in assay [7], 30.3 µM (active); in assay [10] it was 32.3 µM (active).
As for `O=C(O)c1cn(-c2ccc(F)cc2)c2cc(N3CCNCC3)c(F)cc2c1=O`, the result in [1], in assay [2], in assay [3], in assay [4], in assay [5] and in assay [6] was inactive. Besides, the outcome in [7], in assay [8], in [9] and in [10] was inactive.
